Assay results reported in PubChem BioAssay AID1159580 (chemical genetic matrix, 2015).
The whole screen tested about 5,500 compounds, of which about 2,000 (36%) were called active. Inconclusive results (about 18%) are left out. No stated cut-off is given here; in the data, active means normalized growth mostly below about 0.91 (no sharp cut-off); inconclusive means no clear call, values can overlap the other calls; inactive means mostly above about 0.92. This is one part of the list.

Experiment: chemical genetic growth profiling, strain panel (AID 1159580);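 further: tested at 20 µM; growth read once vehicle control cultures reached saturation at 30 °C; 1 = growth at the plate median or of vehicle wells; lower values mean less growth of the strain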
Details: S. cerevisiae deletion strains, growth OD
[1] = locus YAL040C, strain CLN3, hits give low values
[2] = locus YCL061C, strain MRC1 (second series), hits give low values
[3] = locus YDR363W, strain ESC2, hits give low values
[4] = locus YER002W, strain NOP16, hits give low values
[5] = locus YGR229C, strain SMI1, hits give low values
[6] = locus YJR075W, strain HOC1, hits give low values
[7] = locus YMR263W, strain SAP30, hits give low values
[8] = locus YNL153C, strain GIM3, hits give low values
[9] = locus YNL175C, strain NOP13, hits give low values
[10] = locus YNL197C, strain WHI3, hits give low values
[11] = locus YNL224C, strain SQS1, hits give low values
[12] = locus YNL322C, strain KRE1, hits give low values
[13] = locus YOR083W, strain WHI5 (second series), hits give low values
[14] = locus YAL013W, strain DEP1, hits give low values

Measured: normalized growth

C[N+](C)(C)CCOC(=O)CCC(=O)OCC[N+](C)(C)C
inactive: [1] 0.988 | [2] 1.01 | locus YDR150W, strain NUM1, hits give low values 1.02 | [3] 1.01 | [4] 1.01 | [5] 1.04 | [6] 0.992 | [7] 1 | locus YMR307W, strain GAS1, hits give low values 1.03 | [8] 1.03 | [9] 1.01 | [10] 1.02 | [11] 1.01 | [12] 0.992 | [13] 1.02 | locus YPL241C, strain CIN2, hits give low values 0.987

CNC(=O)OCC[N+](C)(C)C
inactive: [14] 0.99 | [1] 1 | [2] 0.992 | [3] 0.957 | [4] 0.968 | [6] 1.01 | locus YNL128W, strain TEP1, hits give low values 1 | [8] 0.983 | [9] 0.973 | [10] 0.962 | [11] 0.989 | [13] 0.985

Cn1cnc(CCN)c1
inactive: [14] 1.01 | [1] 0.999 | [2] 0.995 | [3] 0.979 | [4] 0.98 | locus YGR078C, strain PAC10, hits give low values 1.01 | [5] 1.01 | [6] 1.01 | [7] 1 | [8] 1 | [9] 0.986 | [10] 0.992 | [11] 0.983 | [12] 1.01 | [13] 0.99
